These results are taken from PubChem BioAssay AID463173 (ICCB-Longwood Screening Facility, Harvard Medical School, 2010).

Hit rate of the full screen: of about 52,000 compounds, about 4,300 (8.3%) were called active. The list comes from a sample in which actives are over-represented; it also holds similar structures and randomly drawn compounds. A number with no mark means an inactive call. No stated cut-off is given here; in the data, active means survival mostly below about 52% (no sharp cut-off); inactive means mostly above about 56%.

In the assay the test system is DeltatarO mutant. As to the kind of experiment: S. aureus survival, RN4220 and DeltatarO strains – OD600, teichoic acid synthesis inhibitors, primary screen (AID 463173). To be noted: S. aureus RN4220 wild type/DeltatarO growth, OD600, 18 h, stronger effect = lower value, screened at 18.75 µg/mL (by protocol).
With `COc1cc(-c2nc3sccn3c2Nc2cccc(C)c2)ccc1O`, the survival is 54%.
As for `Cc1cc(NC(=O)NCc2ccc3c(c2)CCN3C(=O)c2ccccc2)ccc1Br`, the figure is 116%.
As for `CCSc1nnc(C2CCCN(CC(=O)NC3CCCCC3C)C2)n1CC` (stereo not given), the figure is 74%; as for `Cc1nc2c(-c3ccccc3)c(C)nn2c(C)c1CCC(=O)NCc1cccc(Cl)c1`, 109%.
For the molecule `COc1cccc(CNC(=O)C(Cc2ccccc2)NS(=O)(=O)c2ccc3c(c2)CCN3C(C)=O)c1` (stereo not given), the survival is 70%.
On to `COc1cccc(NC(=O)Cn2c(=O)n(CCCC(=O)NCc3ccc4c(c3)OCO4)c(=O)c3ccccc32)c1`, for which the survival is 115%.
For the molecule `CSc1nc(NC(N)=S)nc(NC(C)C)n1`, the survival was 76%.
For the molecule `CCCn1c(SCC(O)c2cccc(OC)c2)nc2ccccc21` (stereo not given), the survival is 84%.
In the case of `CCc1nn(CCCC(=O)N2CCN(c3ccc(OC)cc3)CC2)c(=O)c2cc3occc3n12`, the survival was 87%.
On to `Cc1nc2sccn2c(=O)c1S(=O)(=O)Nc1ccc(N2CCN(C)CC2)cc1`, for which the survival was 106%.
As to `Oc1ccc(NCc2ccc(OCc3ccccc3Cl)cc2)cc1`, the survival is 35% (active).
Consider `COc1ccc(Cn2c(C(=O)O)c(CNCc3cccc(OC)c3)c3ccc(C)cc32)cc1`, for which the survival is 74%.
Consider `CCS(=O)(=O)N1CCc2cc(C(=O)Nc3ccc(C(=O)OC)cc3)ccc21`, for which the survival was 49%.
For the molecule `CCN1CCN(C(c2cccc(OC)c2)c2c(O)cc(C)n(Cc3ccco3)c2=O)CC1` (stereo not given), the survival is 120%.
Turning to `CCCCN(CCCC)S(=O)(=O)c1ccc2oc(C(=O)NCc3ccccc3)c(C)c2c1`, the survival is 99%.
As for `CS(=O)(=O)N(CC(=O)NCc1ccncc1)c1ccccc1`, the survival was 85%.
Consider `Cc1ccc(Cn2c(=O)n(-c3ccccc3)c(=O)c3ccc(C(=O)NCc4ccco4)cc32)cc1`, for which the survival is 75%.
As for `CCc1nc2nc(C)cc(Nc3cccc(C)c3C)n2n1`, the figure is 82%; as for `COc1ccc(CNC(=O)c2cc3ccccn3n2)c(OC)c1`, 71%; as for `COc1cccc(CC(=O)Nc2ccc3nc(N4CCC(C)CC4)cc(C)c3c2)c1`, 49%.
As for `Cc1ccc(NC(=O)C2CCCN(S(=O)(=O)c3ccc(F)cc3)C2)cc1` (stereo not given), the figure is 65%; as for `Cc1c(C(=O)NCc2ccccc2)sc2nc3n(c(=O)c12)CCCCC3`, 56%.
As for `Cc1cc(F)ccc1NC1(c2ccccc2)C(=O)c2ccccc2C1=O`, the survival was 79%.
As for `COc1ccc(-n2nc3c(N4CCCC(C(=O)NCc5ccccc5C)C4)nnc(C)c3c2C)cc1` (stereo not given), the figure is 90%; as for `COc1ccc(CNC(=O)CSc2nc(-c3ccc(OC)c(OC)c3)cc(C(F)(F)F)n2)cc1`, 72%.
To `COC(=O)c1ccc(NC(=O)C(C)N2Cc3ccccc3C2=O)cc1` (stereo not given) belongs 66%; to `N#CC(=C1CCN(Cc2ccccc2)CC1)c1ccccc1`, 85%; to `CNC(=O)C1CCC(Cn2c(=O)c3sccc3n(CC(=O)Nc3ccc(C)c(C)c3)c2=O)CC1` (stereo not given), 70%.
As for `Cc1ccc2nc(COc3cccc(NC(=O)Nc4ccc(C)c(Cl)c4)c3)cc(=O)n2c1`, the survival is 25% (active).
For the molecule `COc1ccc(-c2noc(CSc3nc4ccc(C)cc4[nH]3)n2)cc1`, the survival was 39% (active).
As to `CN(c1ccc(Cl)cc1)S(=O)(=O)c1nnc(NC(=O)C2CCCCC2)s1`, the survival was 106%.
Take `COc1ccc(-c2cc(C(=O)NCCc3ccccc3)c3cc(C(C)C)ccc3n2)cc1`: the survival is 76%.
On to `COc1ccccc1C(=O)Nc1nnc(SCc2cc(=O)c3cc(Cl)ccc3[nH]2)s1`, for which the survival is 62%.
For `CCc1ccc(CN(Cc2ccco2)c2cnc(S(C)(=O)=O)nc2C(=O)Nc2cccc(C)c2)cc1`, the survival is 46%.
As for `Cc1sc2ncn(CC(=O)N3CCN(c4cccc(Cl)c4)CC3)c(=O)c2c1S(=O)(=O)N1CCN(c2ncccn2)CC1`, the figure is 63%.
To `COc1cc(C(=O)NCC(c2cccs2)S(=O)(=O)c2ccc(F)cc2)cc(OC)c1OC` (stereo not given) belongs 104%; to `Cc1cccc(OCCCC(=O)Nc2sc3c(c2C(N)=O)CCC(C)C3)c1` (stereo not given), 73%; to `CCCCN(C)C(=O)C1CCC(Cn2c(=O)[nH]c3ccsc3c2=O)CC1` (stereo not given), 0% (active).
Regarding `CSc1ncc(Cl)c(C(=O)Nc2ccc(S(=O)(=O)N3CCCC(C)C3)cc2)n1` (stereo not given), the survival was 79%.
To `COc1ccc(-c2[nH]c3ccccc3c2SCCNC(=O)c2cc(OC)c(OC)c(OC)c2)cc1` belongs 62%.
`Cc1cccc(CNC(=O)c2ccc(C)c(-n3c(C)nc4cccnc43)c2)c1`: the survival is 67%.
As to `COc1cccc(-c2nc(CS(=O)(=O)CC(=O)Nc3cccc(C(C)=O)c3)c(C)o2)c1`, the survival was 71%.
As for `Cc1nc(-c2ccc(C)c(N3CCN(C(=O)Nc4ccc(Br)cc4)CC3)c2)no1`, the survival is 17% (active).
Take `O=C(CSc1ncc2c(n1)-c1ccccc1N(Cc1ccc(F)cc1)S2(=O)=O)NCc1ccccc1`: the survival was 87%.
For the molecule `CN(C)S(=O)(=O)c1ccc2c(c1)N(CC(=O)N1CCN(c3ccccc3F)CC1)CCS2`, the survival was 119%.
With `CCOc1cc(C(=O)Nc2ccc(-c3nc4cc(C)ccc4o3)cc2)cc(OCC)c1OCC`, the survival was 27% (active).
In the case of `O=C(CSc1ncn(-c2ccccc2)n1)NC1CCCCC1`, the survival is 61%.
With `CCN(CC)c1ccc(C2Nc3ccccc3-c3cc(C)nn32)cc1` (stereo not given), the survival was 7% (active).
`CCCN1CCN(CCCNC(=O)c2cc3c(Cl)nc4ccccc4c3s2)CC1`: the survival is 116%.
Consider `COc1ccc(OC)c(CNC(=O)CSc2c3c(nc4cc(Cl)ccc24)CCCC3)c1`, for which the survival is 68%.
To `CCN(CC)c1nc(OCC(F)(F)F)nc(N(c2ccccc2)c2ccccc2)n1` belongs 76%; to `O=C(Nc1ccc(NC(=O)c2cc3ccccc3o2)cc1)c1ccccc1`, 86%; to `N#CC1=C2SCN(C3CCCCC3)CN2C(=O)CC1c1ccc(F)cc1` (stereo not given), 87%.
For the molecule `O=C(COc1ccc(F)cc1)Nc1ccc(Cl)c(-c2nc3ccccc3[nH]2)c1`, the survival was 26% (active).
To `CCOC(=O)C1(C)C=C(Nc2cccc(C)c2)C(=O)N1c1ccccc1` (stereo not given) belongs 15% (active); to `COc1cccc(CN(C(=O)COc2ccc(Cl)c(C)c2)C2CCS(=O)(=O)C2)c1` (stereo not given), 71%; to `Cc1cc(C)n(-c2nc3ccccc3nc2Nc2ccc(Cl)cc2Cl)n1`, 75%.
With `COc1ccc(-c2cc(C(=O)Oc3cccc(C)c3)c3ccccc3n2)cc1`, the survival was -2% (active).
Take `Cc1ccc(C(=O)N2c3nc(-c4ccco4)nn3C3(CCCCC3)[C@@H]3CCCC[C@@H]32)cc1`: the survival is 59% (active).
To `CCOc1ccc(-n2c(SCC(=O)N3CCCCC3)nc3c([nH]c4ccccc43)c2=O)cc1` belongs 107%.
